Source: PubChem (several laboratories)
CYP2C9 act = increases human cytochrome P450 2C9 activity; recombinant CYP2C9, luciferin-H conversion, luminescence; hits give high values; factor 1 = untreated enzyme, 0 = blocked; activation factor at 5 µM; hit rate 1.4% among 96,000; AID 1024;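 active = activation factor of 2 or more for CYP2C9 at a 5 µM dose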
Target sequence (P11712 whole entry, looked up): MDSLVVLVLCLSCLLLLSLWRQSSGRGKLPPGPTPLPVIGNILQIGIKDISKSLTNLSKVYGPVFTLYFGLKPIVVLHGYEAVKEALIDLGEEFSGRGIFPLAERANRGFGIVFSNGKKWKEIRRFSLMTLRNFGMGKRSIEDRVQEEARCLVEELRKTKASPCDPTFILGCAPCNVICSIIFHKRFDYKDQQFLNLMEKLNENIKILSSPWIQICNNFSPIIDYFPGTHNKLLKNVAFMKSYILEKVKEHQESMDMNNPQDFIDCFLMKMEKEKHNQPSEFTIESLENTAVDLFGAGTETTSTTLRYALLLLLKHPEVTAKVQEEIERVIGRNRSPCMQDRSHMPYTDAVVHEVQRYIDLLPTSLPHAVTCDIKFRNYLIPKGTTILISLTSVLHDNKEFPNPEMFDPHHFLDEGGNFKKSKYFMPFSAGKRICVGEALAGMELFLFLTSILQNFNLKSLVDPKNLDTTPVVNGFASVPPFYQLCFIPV
CYP2C9 inhib = human CYP2C9 inhibition; hit rate 20% among 96,000; CYP2C9 Supersomes, luciferin-H conversion, luminescence; inhibition, % at 5 µM;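 active = blocking of liver enzyme CYP2C9 beyond about 50% at 5 µM, limit read from the data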
MRP-1 activ = activates MRP-1. H69AR cells + doxorubicin, viability rescue, CellTiter-Glo. viability increase, % at 10 µM. hit rate 0.61% among 140,000. AID 799;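 active = viability gain under doxorubicin at or above a set limit, the compound median plus 3 SD, cut at about 4.7% in these data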;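 also: MRP-1 overexpressing cells given doxorubicin 25 µM after compound pretreatment; 18-22 h compound pretreatment then 72 h with doxorubicin before readout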
CYP2C19 activ = cytochrome P450 2C19 (human) activation; P33261; recombinant CYP2C19, luciferin-H EGE luminescence; hits give high values; 0 = fully inhibited enzyme, 1 = untreated enzyme; activation factor at 5 µM; 96,000 tested, under 10 active; AID 1025;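 active = activation factor of at least 2 at 5 µM in the primary screen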
MRP reversal = compounds reversing MRP-mediated drug resistance; differential viability (reversal), % at 10 µM; AID 602; hit rate 0.04% among 85,000; H69AR cells + 2 uM doxorubicin, CellTiter-Glo, 72 h;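 active = viability drop by adding the cancer drug above about 55%, with treated viability meeting a 40% cutoff, limit read from the data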;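 also: larger differential means the compound sensitizes cells more to doxorubicin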
CYP2C19 inhib = human CYP2C19 inhibition. CYP2C19 Supersomes, luciferin-H EGE luminescence, 30 min. hit rate 21% among 96,000. P33261. inhibition, % at 5 µM. AID 778;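 active = CYP2C19 inhibition above a set limit at 5 µM in the primary screen, cut at about 50% in these data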
Of the large screens only hits and unclear results are named; the others gave an inactive call. An excerpt weighted towards active compounds, which were near 21% of everything screened.

CCOC(=O)C1(O)CC(C)=NN1C(=O)c1cccc(Cl)c1 (centres undefined)	none (no result: CYP2C9 act, CYP2C9 inhib, CYP2C19 activ, MRP reversal, CYP2C19 inhib)
COc1cccc(NC(=O)CCN2CCN(c3ccccc3F)CC2)c1	none
OC(CNCCC1C=Nc2ccccc21)Cn1c2ccc(Cl)cc2c2cc(Cl)ccc21 (centres undefined)	none (no result: CYP2C9 act, CYP2C9 inhib, CYP2C19 activ, MRP reversal, CYP2C19 inhib)
CCCOc1ccc(CSCCNC(=S)Nc2ccccc2)cc1	none (no result: CYP2C9 act, CYP2C9 inhib, CYP2C19 activ, MRP reversal, CYP2C19 inhib)
Fc1cccc(CSc2ncnc3c2oc2ccccc23)c1	none
O=C1CN(C(=O)CN2CCOCC2)C(c2ccccc2)c2cc(Br)ccc2N1 (centres undefined)	CYP2C9 inhib 68.0, CYP2C19 inhib 64.8
C/C(N)=C(/C#N)C(=O)CSc1nnc(COc2cc(C)ccc2C)o1	none
Cc1cccc(S(=O)(=O)N2CN(Cc3ccco3)c3nc4ccccc4nc32)c1	CYP2C9 inhib 61, CYP2C19 inhib 79 (no result: MRP reversal)
COc1ccc(NC(=O)c2cc(CN3C(=O)c4ccccc4C3=O)ccc2OC)cn1	CYP2C9 inhib 78
Cc1ccc(S(=O)(=O)N/N=C/c2c(C)nn(-c3ccccc3)c2C)cc1	CYP2C9 inhib 75, CYP2C19 inhib 56 (no result: MRP reversal)
Cc1cc(C)n(-c2nnc(NC34CC5CC(CC(C5)C3)C4)nn2)n1	none (no result: CYP2C9 act, CYP2C9 inhib, CYP2C19 activ, MRP reversal, CYP2C19 inhib)
Cc1nonc1OC(C)CNc1ccc([N+](=O)[O-])cc1 (centres undefined)	CYP2C9 inhib 63, CYP2C19 inhib 98 (no result: MRP reversal)
CNc1ccccc(-c2ccc3cc4c(cc3n2)OCO4)c1=O	none (no result: CYP2C9 act, CYP2C9 inhib, CYP2C19 activ, MRP reversal, CYP2C19 inhib)
Cc1ccc(C(=O)COC(=O)C2CC(=O)N(c3nc(-c4ccccc4)cs3)C2)cc1C (centres undefined)	CYP2C9 inhib 90 (no result: MRP reversal)
O=C(COC(=O)[C@H](Cc1ccccc1)N1C(=O)c2ccccc2C1=O)Nc1ccc2c(c1)OCO2	CYP2C9 inhib 98.6, CYP2C19 inhib 81.1
COC(=O)c1[nH]c2ccccc2c1NC(=O)CN1CC(C)OC(C)C1 (centres undefined)	none (no result: MRP reversal)
COc1ccccc1OCC(=O)Nc1sc2c(c1C(=O)NCC1CCCO1)CCC2 (centres undefined)	CYP2C9 inhib 95.9, CYP2C19 inhib 52.1 (no result: MRP reversal)
Cc1cc(C)n2nc(NCc3cccc(Br)c3)nc2n1	CYP2C19 inhib 64
O=C(CCN1CCN(c2ccccc2F)CC1)c1ccc(Br)cc1	CYP2C19 inhib 50
CC(C)C(=O)Nc1cccc(C(=O)Nc2nncs2)c1	none (no result: MRP reversal)
Cc1ccc(/C=C(\NC(=O)c2ccccc2)C(=O)NCCc2ccccn2)o1	none (no result: CYP2C9 act, CYP2C9 inhib, CYP2C19 activ, MRP reversal, CYP2C19 inhib)
O=C(NCCOc1ccccc1)c1ccc2c(c1)OCO2	CYP2C9 inhib 59, CYP2C19 inhib 86
O=C(NCc1ccc2c(c1)OCO2)c1c(F)c(F)c(F)c(F)c1F	CYP2C19 inhib 81
COC(=O)c1c(NS(=O)(=O)Cc2ccccc2)sc2c1CCCC2	CYP2C9 inhib 95.5, CYP2C19 inhib 92.8
Fc1ccccc1Cc1nnc2n1N=C(c1ccc(Cl)cc1)CS2	CYP2C9 inhib 56
O=C(CSc1ncnc2c1oc1ccccc12)NCc1ccc(F)cc1	CYP2C9 inhib 72.4, CYP2C19 inhib 65.4
CCn1c(SCC(=O)OC2CCCCC2)nc2ccccc2c1=O	CYP2C9 inhib 77, CYP2C19 inhib 87
COc1ccc(C(C)=O)cc1CSc1nnc(Nc2c(C)cccc2C)s1	none (no result: CYP2C9 act, CYP2C9 inhib, CYP2C19 activ, MRP reversal, CYP2C19 inhib)
CC(C)CC(c1nnnn1C(C)C)N1CCN(c2ccccc2)CC1 (centres undefined)	CYP2C9 inhib 67.5
O=C(OCc1nc2ccc(Cl)cc2n1CCO)c1ccc(O)cc1	none (no result: CYP2C9 act, CYP2C9 inhib, CYP2C19 activ, MRP reversal, CYP2C19 inhib)
COc1ccc(OC)c(CN2CCN(c3ccccc3OC)CC2)c1	CYP2C19 inhib 78
CC(C)OC(=S)N/C(=N\S(=O)(=O)c1ccccc1)c1ccccc1	CYP2C9 inhib 61 (no result: MRP reversal)
O=S(=O)(NCc1csc(-c2ccccc2)n1)c1ccc(Cl)s1	none (no result: CYP2C9 act, CYP2C9 inhib, CYP2C19 activ, CYP2C19 inhib)
COc1ccc(NC(=O)C(OC)c2ccccc2)cc1Cl (centres undefined)	none (no result: CYP2C9 act, CYP2C9 inhib, CYP2C19 activ, MRP reversal, CYP2C19 inhib)
Cc1cc2c(cc1C)CSC(c1ccccc1O)SC2	none
Cc1ccc(-c2csc3ncnc(SCC(=O)NCc4ccc5c(c4)OCO5)c23)cc1	CYP2C9 inhib 57 (no result: MRP reversal)
O=S(=O)(CC(CN1CCCC1)N1CCCC1)c1ccc2ccccc2c1 (centres undefined)	none (no result: CYP2C9 act, CYP2C9 inhib, CYP2C19 activ, CYP2C19 inhib)
O=C(CCCNS(=O)(=O)c1cccs1)N1CCN(c2cccc(Cl)c2)CC1	none
O=S(=O)(N/N=C/c1cn(Cc2ccccc2)c2ccccc12)c1ccccc1	CYP2C9 inhib 87
COc1ccccc1C(c1nnnn1CCc1ccccc1)N1CCCCCC1 (centres undefined)	none
CCOc1ccc(C2CC(c3ccc(OC)cc3)n3ncnc3N2)cc1 (centres undefined)	none
CCc1nnc(NC(=O)CSc2nnc(-c3ccc(NS(=O)(=O)c4ccccc4)cc3)o2)s1	none (no result: CYP2C9 act, CYP2C9 inhib, CYP2C19 activ, MRP reversal, CYP2C19 inhib)
Cc1ccc(-n2c(C)cc(C(=O)CSc3n[nH]c(N)n3)c2C)cc1	none
CCn1c2ccccc2c2cc(C3C(C#N)=C(C)NC(C)=C3C#N)ccc21	CYP2C9 inhib 95, CYP2C19 inhib 100
Clc1cccc(CSc2nc3ccncc3[nH]2)c1	CYP2C9 inhib 76, CYP2C19 inhib 100
COc1cccc(N(CC(=O)Nc2ccc3c(c2)OCO3)S(=O)(=O)c2ccccc2)c1	CYP2C9 inhib 70.7 (no result: MRP reversal)
CCC(=O)c1cn(CC(=O)NCc2cccnc2)c2ccccc12	CYP2C9 inhib 91, CYP2C19 inhib 86
Cc1ccc2nc(SCc3nnc(-c4ccccc4)o3)[nH]c2c1	CYP2C9 inhib 50.9
OCCCc1nc2n(n1)C(c1ccccc1Cl)C=C(c1cccs1)N2 (centres undefined)	CYP2C9 inhib 51
CCN(CC)CCCN1C(=O)c2oc3ccccc3c(=O)c2C1c1cc(OC)ccc1OC (centres undefined)	none
O=C(/C=C/c1ccc(Cl)cc1)NCc1ccco1	none (no result: CYP2C9 act, CYP2C9 inhib, CYP2C19 activ, MRP reversal, CYP2C19 inhib)
CC(C)NC(=O)c1onc(CSc2ccc(C(C)C)cc2)c1C(=O)O	CYP2C9 inhib 90.7 (no result: MRP reversal)
CC(=O)Nc1nc(=S)ss1	none
COc1ccc(N2CCN(C(=O)Cn3c(=O)[nH]c4ccsc4c3=O)CC2)cc1	none
CN(C)S(=O)(=O)c1ccc(-c2cn3ccccc3n2)cc1	CYP2C9 inhib 54.0
CC(C)C(=O)c1cc2c(cc1NC(=O)c1cccs1)OCCO2	none
C/C(N)=C(/C#N)C(=O)COC(=O)c1cc(-c2ccc(Br)cc2)nc2ccccc12	none (no result: CYP2C9 act, CYP2C9 inhib, CYP2C19 activ, MRP reversal, CYP2C19 inhib)
O=C(NCCCn1ccnc1)c1cc2ccccc2oc1=O	none (no result: CYP2C9 act, CYP2C9 inhib, CYP2C19 activ, MRP reversal, CYP2C19 inhib)
COc1cccc(-n2nnnc2SCC(=O)Nc2ccc3c(c2)OCCO3)c1	none (no result: MRP reversal)
COC(=O)c1ccc(CSc2nnc(SCc3ccc(C(=O)OC)o3)s2)o1	CYP2C9 inhib 58.7
COc1ccc(CNC(=O)Oc2ccccc2)cc1Cl	CYP2C9 act 2.4, CYP2C19 inhib 63
